# PubChem BioAssay (NCI)
# “And” between values parts separate entries of the source, which are not always exact repeats. Identical values can stand only once. About 83,000 compounds went through this panel and 20% of them were active in at least one assay; those are over-represented in the sample as a whole.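 Activity criterion: percent growth below 10, measured after cells in 96-well plates were exposed to a single compound concentration for 48 hours.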 The source made the active and inactive calls.
# What was measured:
# Assay in all cases: NCI-60 one-dose screen, 48 h (100 = growth as untreated, 0 = no growth, -100 = all killed)
# HCT-15 colon = test system: HCT-15 colon
# HT29 colon = test system: HT29 colon
# SNB-75 CNS = test system: SNB-75 CNS
# SNB-19 CNS = test system: SNB-19 CNS
# U251 CNS = test system: U251 CNS
# PC-3 prostate = test system: PC-3 prostate
# SK-MEL-5 melanoma = test system: SK-MEL-5 melanoma
# UACC-62 melanoma = test system: UACC-62 melanoma
# LOX IMVI melanoma = test system: LOX IMVI melanoma
# SK-MEL-28 melanoma = test system: SK-MEL-28 melanoma
# SK-MEL-2 melanoma = test system: SK-MEL-2 melanoma
# EKVX NSCLC = test system: EKVX NSCLC
# SN12C renal = test system: SN12C renal
# UO-31 renal = test system: UO-31 renal
# TK-10 renal = test system: TK-10 renal
# ACHN renal = test system: ACHN renal
# CAKI-1 renal = test system: CAKI-1 renal
# A498 renal = test system: A498 renal
# CCRF-CEM leukemia = test system: CCRF-CEM leukemia
# MOLT-4 leukemia = test system: MOLT-4 leukemia
smiles,measurement,setting,value
Oc1c(Cl)cc(Cl)cc1Sc1cc(Cl)cc(Cl)c1O,growth,HCT-15 colon; 10 µM unless noted,8.23% (active) and 78.1% (inactive)
same,growth,HT29 colon; 10 µM unless noted,66.2% (inactive) and 15.8% (inactive) and 108% (inactive)
same,growth,SNB-75 CNS; 10 µM unless noted,97.2% (inactive) and 55.2% (inactive) and 100% (inactive)
same,growth,SNB-19 CNS; 10 µM unless noted,43.4% (inactive) and -0.0882% (active) and 74.5% (inactive)
same,growth,U251 CNS; 10 µM unless noted,48.8% (inactive) and 8.95% (active) and 71.5% (inactive)
same,growth,PC-3 prostate; 10 µM unless noted,10.7% (inactive) and 1.87% (active) and 48% (inactive)
same,growth,SK-MEL-5 melanoma; 10 µM unless noted,48% (inactive) and 51% (inactive)
same,growth,UACC-62 melanoma; 10 µM unless noted,19.1% (inactive) and -29% (active) and 50.2% (inactive)
same,growth,LOX IMVI melanoma; 10 µM unless noted,80.7% (inactive) and 41.3% (inactive) and 96% (inactive)
same,growth,SK-MEL-28 melanoma; 10 µM unless noted,58.3% (inactive) and 27.8% (inactive) and 95.3% (inactive)
same,growth,SK-MEL-2 melanoma; 10 µM unless noted,-21.7% (active) and -41% (active) and 79.7% (inactive)
same,growth,EKVX NSCLC; 10 µM unless noted,50% (inactive) and 23.4% (inactive) and 89% (inactive)
same,growth,SN12C renal; 10 µM unless noted,26.8% (inactive) and -26.6% (active) and 72.8% (inactive)
same,growth,UO-31 renal; 10 µM unless noted,73.2% (inactive) and 36.9% (inactive) and 85.2% (inactive)
same,growth,TK-10 renal; 10 µM unless noted,46.9% (inactive) and -11.2% (active) and 87.2% (inactive)
same,growth,ACHN renal; 10 µM unless noted,15.2% (inactive) and 105% (inactive)
same,growth,CAKI-1 renal; 10 µM unless noted,17.9% (inactive) and 11.7% (inactive) and 62.8% (inactive)
same,growth,A498 renal; 10 µM unless noted,54.4% (inactive) and 42.3% (inactive) and 69.5% (inactive)
same,growth,CCRF-CEM leukemia; 10 µM unless noted,23.1% (inactive) and 9.78% (active) and 61.2% (inactive)
O=C(/C=C\c1ccnc2ccccc12)c1ccc([N+](=O)[O-])cc1,growth,HCT-15 colon; 10 µM unless noted,87.9% (inactive) and 69.7% (inactive)
same,growth,HT29 colon; 10 µM unless noted,70.3% (inactive) and 3.25% (active)
same,growth,SNB-75 CNS; 10 µM unless noted,110% (inactive) and 86.5% (inactive)
same,growth,SNB-19 CNS; 10 µM unless noted,90% (inactive) and 86.4% (inactive)
same,growth,U251 CNS; 10 µM unless noted,95.3% (inactive) and 79.6% (inactive)
same,growth,PC-3 prostate; 10 µM unless noted,93.8% (inactive) and 74.7% (inactive)
same,growth,SK-MEL-5 melanoma; 10 µM unless noted,67.4% (inactive) and 53.8% (inactive)
same,growth,UACC-62 melanoma; 10 µM unless noted,82.6% (inactive) and 70.7% (inactive)
same,growth,LOX IMVI melanoma; 10 µM unless noted,52.1% (inactive) and 9.87% (active)
same,growth,SK-MEL-28 melanoma; 10 µM unless noted,104% (inactive) and 92.1% (inactive)
same,growth,SK-MEL-2 melanoma; 10 µM unless noted,83.4% (inactive) and 93.8% (inactive)
same,growth,EKVX NSCLC; 10 µM unless noted,75.3% (inactive)
same,growth,SN12C renal; 10 µM unless noted,96.9% (inactive) and 86.2% (inactive)
same,growth,UO-31 renal; 10 µM unless noted,61.6% (inactive) and 49.7% (inactive)
same,growth,TK-10 renal; 10 µM unless noted,81.3% (inactive) and 86.9% (inactive)
same,growth,ACHN renal; 10 µM unless noted,75.2% (inactive) and 70.6% (inactive)
same,growth,CAKI-1 renal; 10 µM unless noted,89.8% (inactive) and 70.3% (inactive)
same,growth,A498 renal; 10 µM unless noted,109% (inactive) and 55.2% (inactive)
same,growth,CCRF-CEM leukemia; 10 µM unless noted,67.9% (inactive) and 28.6% (inactive)
Cc1ccc(S(=O)(=O)Nc2nc3ccccc3nc2Nc2ccc3nsnc3c2)cc1,growth,HCT-15 colon; 10 µM unless noted,32% (inactive) and 58.6% (inactive)
same,growth,HT29 colon; 10 µM unless noted,47.5% (inactive) and 63.2% (inactive)
same,growth,SNB-75 CNS; 10 µM unless noted,63.3% (inactive) and 65.9% (inactive)
same,growth,SNB-19 CNS; 10 µM unless noted,47.7% (inactive) and 47.6% (inactive)
same,growth,U251 CNS; 10 µM unless noted,26.1% (inactive) and 40.1% (inactive)
same,growth,PC-3 prostate; 10 µM unless noted,42.8% (inactive) and 27.3% (inactive)
same,growth,SK-MEL-5 melanoma; 10 µM unless noted,18.7% (inactive) and 13.7% (inactive)
same,growth,UACC-62 melanoma; 10 µM unless noted,19% (inactive) and 12.8% (inactive)
same,growth,LOX IMVI melanoma; 10 µM unless noted,65.8% (inactive) and 47% (inactive)
same,growth,SK-MEL-28 melanoma; 10 µM unless noted,49.8% (inactive) and 51.6% (inactive)
same,growth,SK-MEL-2 melanoma; 10 µM unless noted,7.36% (active)
same,growth,EKVX NSCLC; 10 µM unless noted,46.5% (inactive) and 49.7% (inactive)
same,growth,SN12C renal; 10 µM unless noted,50.9% (inactive) and 34.8% (inactive)
same,growth,UO-31 renal; 10 µM unless noted,43.6% (inactive) and 22.3% (inactive)
same,growth,TK-10 renal; 10 µM unless noted,35.4% (inactive) and 53.3% (inactive)
same,growth,ACHN renal; 10 µM unless noted,54.5% (inactive) and 61% (inactive)
same,growth,CAKI-1 renal; 10 µM unless noted,59.2% (inactive) and 31.3% (inactive)
same,growth,A498 renal; 10 µM unless noted,56.7% (inactive) and 11.7% (inactive)
same,growth,CCRF-CEM leukemia; 10 µM unless noted,44.2% (inactive)
same,growth,MOLT-4 leukemia; 10 µM unless noted,35.3% (inactive) and 45.3% (inactive)
CCc1ccccc1-n1c(N)c(C#N)c(-c2ccc(OC)c(OC)c2)c(C#N)c1=O,growth,HCT-15 colon; 10 µM,101% (inactive)
same,growth,HCT-15 colon; 100 µM,81.2% (inactive)
same,growth,HT29 colon; 10 µM,110% (inactive)
same,growth,HT29 colon; 100 µM,102% (inactive)
same,growth,SNB-75 CNS; 10 µM,98% (inactive)
same,growth,SNB-75 CNS; 100 µM,-43% (active)
same,growth,SNB-19 CNS; 10 µM,104% (inactive)
same,growth,SNB-19 CNS; 100 µM,10.5% (inactive)
same,growth,U251 CNS; 10 µM,101% (inactive)
same,growth,U251 CNS; 100 µM,8.35% (active)
same,growth,PC-3 prostate; 10 µM,110% (inactive)
same,growth,PC-3 prostate; 100 µM,14.2% (inactive)
same,growth,SK-MEL-5 melanoma; 10 µM,113% (inactive)
same,growth,SK-MEL-5 melanoma; 100 µM,67.1% (inactive)
same,growth,UACC-62 melanoma; 10 µM,105% (inactive)
same,growth,UACC-62 melanoma; 100 µM,35% (inactive)
same,growth,LOX IMVI melanoma; 10 µM,104% (inactive)
same,growth,LOX IMVI melanoma; 100 µM,57.8% (inactive)
same,growth,SK-MEL-28 melanoma; 10 µM,124% (inactive)
same,growth,SK-MEL-28 melanoma; 100 µM,54% (inactive)
same,growth,SK-MEL-2 melanoma; 10 µM,108% (inactive)
same,growth,SK-MEL-2 melanoma; 100 µM,38% (inactive)
same,growth,EKVX NSCLC; 10 µM,106% (inactive)
same,growth,EKVX NSCLC; 100 µM,29.1% (inactive)
same,growth,SN12C renal; 10 µM,109% (inactive)
same,growth,SN12C renal; 100 µM,19.8% (inactive)
same,growth,UO-31 renal; 10 µM,85.2% (inactive)
same,growth,UO-31 renal; 100 µM,37.1% (inactive)
same,growth,TK-10 renal; 10 µM,114% (inactive)
same,growth,TK-10 renal; 100 µM,2.47% (active)
same,growth,ACHN renal; 10 µM,95.8% (inactive)
same,growth,ACHN renal; 100 µM,16.1% (inactive)
same,growth,CAKI-1 renal; 10 µM,97.5% (inactive)
same,growth,CAKI-1 renal; 100 µM,50.3% (inactive)
same,growth,A498 renal; 10 µM,120% (inactive)
same,growth,A498 renal; 100 µM,42.6% (inactive)
same,growth,CCRF-CEM leukemia; 10 µM,112% (inactive)
same,growth,CCRF-CEM leukemia; 100 µM,101% (inactive)
same,growth,MOLT-4 leukemia; 10 µM,95.7% (inactive)
same,growth,MOLT-4 leukemia; 100 µM,111% (inactive)
